The values that follow come from PubChem BioAssay (NCI).

The panel holds about 83,000 compounds, 20% with a hit somewhere; the sample as a whole holds those more often.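 Interpretation: 100, growth as untreated; towards 0, rising growth inhibition; 0, no net growth; 0 to -100, cell death. Compounds scoring below 10 were considered active.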 Calls of active or inactive are those of the source.

For the assay, the system named is HL-60(TB) leukemia. Kind of assay: NCI-60 one-dose screen, 48 h (100 = growth as untreated, 0 = no growth, -100 = all killed). The conditions noted are these: 10 µM unless noted.
`CN(C)CCNC(=O)c1cc2c3cc(Cl)ccc3[nH]c2c2ncccc12`: the growth was -64.8% (active).
In the case of `NC(=S)N1N=C(c2ccc(Cl)cc2)CC1c1cc2ccccc2[nH]c1=O` (stereo not drawn), the growth was 75.1% (inactive).
Regarding `COc1cc(-c2nc3sccn3c2-c2ccnc(NCCNS(=O)(=O)c3ccc(F)cc3)n2)ccc1F`, the growth was -17.4% (active).
Take `CCN(CC)CCCCCCNc1cccc2cc(Br)cnc12`: the growth is -51.7% (active).
Regarding `C=C1C(=O)O[C@H]2[C@H]1CC/C(Cn1cc(-c3cc(C(F)(F)F)cc(C(F)(F)F)c3)nn1)=C\CC[C@@]1(C)O[C@@H]21`, the growth was -49.1% (active).
Consider `O=C(Cc1ccc(F)c(Cl)c1)Nc1cc(C2(C(F)(F)F)CC2)nn1CC1CCCCC1`, for which the growth was 14.8% (inactive).
As to `Cc1ccc2c(c1)ncn2-c1ncnc2c1CC(C)c1ccccc1N2C` (stereo not drawn), the growth is -36.2% (active).
For `C=C1C(=O)O[C@H]2[C@H]1CC/C(COC(=O)NCc1cccc(OC)c1)=C\CC[C@@]1(C)O[C@@H]21`, the growth was -38.6% (active).
On to `CC[C@H](Nc1nc(N)nc(C)c1C#N)c1nc2cccc(NCCCCCC(=O)NO)c2c(=O)n1-c1ccccc1`, for which the growth was 39.7% (inactive).
As to `O=C(Nc1ccc(Cl)c(Cl)c1)OCn1ncc2ccc([N+](=O)[O-])cc21`, the growth is 96.3% (inactive).
`O=C1CSC(c2c(F)cccc2Cl)N1NC(=O)C(O)(c1ccccc1)c1ccccc1` (stereo not drawn): the growth is 98.3% (inactive).
`COc1ccc(-c2nc3c(c(-c4ccc(Cl)cc4)nn3-c3ccccc3)c(-c3ccc(O)cc3)c2C#N)cc1`: the growth is 22.7% (inactive).
For `Nc1c(C(=O)Nc2ccccc2Cl)sc2nc3c(cc12)CN(Cc1ccccc1)CC3`, the growth was 75.6% (inactive).
